Measurements reported in PubChem BioAssay (NCI).
Compounds without any hit were thinned out: in the full panel of roughly 83,000, 20% have a hit.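 96-well plates, one dose, 48 hours. Percent growth reported; active if below 10.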 The source made the active and inactive calls.

test system: UO-31 renal; test: NCI-60 one-dose screen, 48 h (100 = growth as untreated, 0 = no growth, -100 = all killed); conditions: 10 µM unless noted

Compound	growth
CNC1=C([N+](=O)[O-])C(c2ccccc2O)C(C#N)=C(c2cccs2)O1 (centres undefined)	70.5% (inactive)
CCN(C(=O)CCl)C(C)(C)C(SSSC(c1ccc(Cl)cc1)C(C)(C)N(CC)C(=O)CCl)c1ccc(Cl)cc1 (centres undefined)	66.9% (inactive)
COc1cc2c(cc1OC)-c1cc(OC)c(OC)cc1C(CN(C)C)C2 (centres undefined)	68.1% [100 µM] (inactive)
CCCCOC(=O)c1cc(O)c(O)c(O)c1	31.7% (inactive)
FC(F)(F)c1cc(-c2nnc3n2N=C(Cl)CS3)cc(C(F)(F)F)c1	97.9% (inactive)
COc1cc2ncnc(Nc3ccc(S(=O)(=O)Nc4cc(C)on4)cc3)c2cc1OCCCN1CCN(c2ccc([N+](=O)[O-])cc2)CC1	79.2% (inactive)
COc1ccc(/C=N/NC(N)=S)c(OC)n1	95.2% (inactive)
O=C1c2cccc3cccc(c23)C(=O)N1CCCCCCCCCCN1C(=O)c2cccc3cccc(c23)C1=O	99.4% (inactive)
O=C1OC(/C=C/c2ccccc2)=NC/1=C/c1ccccc1[N+](=O)[O-]	66.5% (inactive)
C=C(c1ccc(C(=O)NCCCn2ccnc2)cc1)c1cc2c(cc1C)C(C)(C)CCC2(C)C	-20.4% (active)
O=[N+]([O-])c1ccc(Sc2nc(Cl)nc(NC3CCCC3)n2)cc1	-83.7% [100 µM] (active)
O=C(NCCN1CCCCC1)n1cc(-c2ccncc2)c(-c2ccc(Cl)c(O)c2)n1	55.4% (inactive)
CC(C)(C)c1cc(C[P+](c2ccccc2)(c2ccccc2)c2ccccc2)cc(C(C)(C)C)c1O	-11.4% (active)
N#Cc1ccc(-c2ccc(-c3cccs3)o2)cc1F	73.7% (inactive)
Cc1cccc2nc3ccccc3c(Nc3ccc(NS(C)(=O)=O)cc3)c12	21.6% (inactive)
COc1cc(OC)cc(-c2ccc(-c3ccc(C(=N)N)s3)s2)c1	-85.8% (active)
C=C1C(=O)O[C@H]2[C@H]1CC/C(COC(=O)NCc1[nH]nc3ccccc13)=C\CC[C@@]1(C)O[C@@H]21	71.5% (inactive)
COC(=O)[C@H](Cc1cn(C)cn1)NC(=O)[C@H](CC(C)C)NC(=O)Nc1cc(C(F)(F)F)cc(C(F)(F)F)c1	-96.7% [100 µM] (active)
CCOC(=O)c1cc(C(=O)OCC)c(C)nc1C	96.5% (inactive)
COC(=O)[C@@H](Cc1c[nH]c2ccccc12)NC(=O)/C=C/c1ccccc1	36.8% (inactive)
CCOC(=O)C(CCCCC(NC(C)=O)(C(=O)OCC)C(=O)OCC)(NC(C)=O)C(=O)OCC	87.3% (inactive)

test system: TK-10 renal; test: as above; conditions: 10 µM unless noted

Compound	growth
N=C(N)c1ccc(-c2ccc(-c3ccco3)o2)cc1F	7.98% (active)
CCOC(=O)Cn1c(-c2nonc2NC(=O)c2ccccc2F)nc2ccccc21	66.1% (inactive)
CC(C)OC1OC(OC(C)C)C(OC(C)C)OC1OC(C)C (centres undefined)	102% (inactive)
Cc1nn(-c2ccccc2)c2nc3c(nc12)C1=NCCN1C(c1ccc(Cl)cc1)N3 (centres undefined)	94.4% (inactive)
COc1ccc(-c2ccc(-c3ccc(C(=N)N)s3)s2)cc1	-90.7% (active)
N=C(N)c1ccc(-c2ccc(-c3cccs3)s2)cc1F	-94.3% (active)
Cc1csc(N/N=C/c2ccncc2)n1	91% (inactive)
CCCCCCCCCCCCCCCC1=NCCN1	102% (inactive)
CCS(=O)(=O)Nc1cccc(Nc2c3cccc(C)c3nc3c(C)cccc23)c1OC	29.2% (inactive)
N/C(=N\O)c1ncc(-c2ccc(C(F)(F)F)cc2)c(NC2CCCCCC2)n1	-69.5% [100 µM] (active)
N/N=C(\C(=N\N)c1ccccc1)c1ccccc1	98.8% (inactive)
COc1cc(/C=C/c2cc(/C=C/c3ccc(O)c(OC)c3)n(C(=O)Nc3ccc(F)c(Cl)c3)n2)ccc1O	24% (inactive)
Cc1cc(Nc2c3ccccc3nc3ccccc23)ccc1NS(C)(=O)=O	56% (inactive)
O=C(CC(=O)c1ccccc1F)Nc1ccc([N+](=O)[O-])cc1	91.7% (inactive)
CCCCCCCCCCCC1=NC(C)(C)CN1CCO	92.6% (inactive)
COc1cc2ccc(C(C)=O)cc2cc1OC	138% (inactive)
Cc1ccccc1Nc1n[nH]c(Cc2ccccc2)n1	90% (inactive)
CNC1=C([N+](=O)[O-])C(c2ccccc2O)C(C#N)=C(c2cccs2)O1 (centres undefined)	100% (inactive)
CCN(C(=O)CCl)C(C)(C)C(SSSC(c1ccc(Cl)cc1)C(C)(C)N(CC)C(=O)CCl)c1ccc(Cl)cc1 (centres undefined)	101% (inactive)

Compound	growth
COc1cc2c(cc1OC)-c1cc(OC)c(OC)cc1C(CN(C)C)C2 (centres undefined)	65.7% [100 µM] (inactive)
CCCCOC(=O)c1cc(O)c(O)c(O)c1	73% (inactive)
FC(F)(F)c1cc(-c2nnc3n2N=C(Cl)CS3)cc(C(F)(F)F)c1	118% (inactive)
COc1cc2ncnc(Nc3ccc(S(=O)(=O)Nc4cc(C)on4)cc3)c2cc1OCCCN1CCN(c2ccc([N+](=O)[O-])cc2)CC1	103% (inactive)
COc1ccc(/C=N/NC(N)=S)c(OC)n1	112% (inactive)
O=C1c2cccc3cccc(c23)C(=O)N1CCCCCCCCCCN1C(=O)c2cccc3cccc(c23)C1=O	121% (inactive)
O=C1OC(/C=C/c2ccccc2)=NC/1=C/c1ccccc1[N+](=O)[O-]	115% (inactive)
C=C(c1ccc(C(=O)NCCCn2ccnc2)cc1)c1cc2c(cc1C)C(C)(C)CCC2(C)C	84.9% (inactive)
O=[N+]([O-])c1ccc(Sc2nc(Cl)nc(NC3CCCC3)n2)cc1	-96.7% [100 µM] (active)
O=C(NCCN1CCCCC1)n1cc(-c2ccncc2)c(-c2ccc(Cl)c(O)c2)n1	79.4% (inactive)
CC(C)(C)c1cc(C[P+](c2ccccc2)(c2ccccc2)c2ccccc2)cc(C(C)(C)C)c1O	-3.05% (active)
N#Cc1ccc(-c2ccc(-c3cccs3)o2)cc1F	89.9% (inactive)
Cc1cccc2nc3ccccc3c(Nc3ccc(NS(C)(=O)=O)cc3)c12	78.6% (inactive)
COc1cc(OC)cc(-c2ccc(-c3ccc(C(=N)N)s3)s2)c1	-88.7% (active)
C=C1C(=O)O[C@H]2[C@H]1CC/C(COC(=O)NCc1[nH]nc3ccccc13)=C\CC[C@@]1(C)O[C@@H]21	-4.85% (active)
COC(=O)[C@H](Cc1cn(C)cn1)NC(=O)[C@H](CC(C)C)NC(=O)Nc1cc(C(F)(F)F)cc(C(F)(F)F)c1	-98.5% [100 µM] (active)
CCOC(=O)c1cc(C(=O)OCC)c(C)nc1C	113% (inactive)
COC(=O)[C@@H](Cc1c[nH]c2ccccc12)NC(=O)/C=C/c1ccccc1	54.1% (inactive)
CCOC(=O)C(CCCCC(NC(C)=O)(C(=O)OCC)C(=O)OCC)(NC(C)=O)C(=O)OCC	97.9% (inactive)
